About 79,000 compounds went through this panel and 15% of them were active in at least one assay; those are over-represented in the sample as a whole. A number with no mark means an inactive call. Activity calls are given as the source filed them. Cut-off read from the data, not from the text of the source: active = growth inhibition above about 70%; inactive = the rest.

The nature of test [1]: NCI Yeast Anticancer Drug Screen. Data for the rad50 strain (AID 155).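 Note: 0% = growth of vehicle-only cultures of the same strain.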 The conditions noted are these: S. cerevisiae rad50 strain growth inhibition; at 50.0 µM; stronger effect = higher value. In outline: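 Inhibition values express reduced yeast growth in compound-treated cultures relative to vehicle-treated controls.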
A short description of test [2]: NCI Yeast Anticancer Drug Screen. Data for the mec2-1 strain (AID 157). As to conditions: S. cerevisiae mec2-1 strain, at 50.0 µM, stronger effect = higher value. In outline:
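Growth inhibition is read against vehicle-treated controls after compound exposure of the mec2-1 yeast strain, which is defective in DNA damage repair or cell cycle control.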

A short description of test [3]: NCI Yeast Anticancer Drug Screen. Data for the sgs1 mgt1 strain (AID 161).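 Note: 0% = growth of cultures given vehicle only.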 As to conditions: S. cerevisiae sgs1 mgt1 strain, at 50.0 µM, stronger effect = higher value. In outline: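 This yeast growth screen uses a strain with defined DNA-repair lesions; compound-treated growth is compared with vehicle-treated growth.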
The nature of test [4]: NCI Yeast Anticancer Drug Screen. Data for the cln2 rad14 strain (AID 165).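 Note: 0% = growth equal to vehicle treated cultures.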 The conditions noted are these: S. cerevisiae cln2 rad14 strain, at 50.0 µM, stronger effect = higher value. The procedure, abridged:
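Growth inhibition, relative to vehicle-treated controls, is the read-out. The test organism is a yeast strain with defined genetic alterations, cln2 rad14.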

Test [5] is described as follows: NCI Yeast Anticancer Drug Screen. Data for the bub3 strain (AID 167). As to conditions: S. cerevisiae bub3 mutant strain, at 50.0 µM, stronger effect = higher value. In outline:
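Steps: expose the mutant yeast strain to compound; grow alongside vehicle-treated cultures; measure growth; express inhibition against the vehicle cultures.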

Test [6] in a line: NCI Yeast Anticancer Drug Screen. Data for the mlh1 rad18 strain (AID 175). The conditions noted are these: S. cerevisiae mlh1 rad18 strain growth inhibition; at 50.0 µM; stronger effect = higher value. In outline:
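Cells of a genetically altered yeast strain, deficient in DNA damage repair, were treated with compound. Their growth was then compared with that of vehicle-treated cultures to give inhibition.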

Consider `CCOC(=O)CCC(NC(=O)c1ccc(NC)c([N+](=O)[O-])c1)C(=O)OCC` (stereo not given), for which the growth inhibition is 58.9% in test [1]; -1.9% in test [2]; 11.4% in test [3]; 18.8% in test [4]; 4% in test [5]; 0.8% in test [6].

Consider `O=C(/C=C/c1c(-c2ccccc2)[nH]c2ccccc12)c1cccc([N+](=O)[O-])c1`, for which the growth inhibition in test [1] is 43%; in test [2], 17.1%; in test [3], 42%; in test [4] it was 20.9%; in test [5], 19.9%; in test [6] it was 36.2%.

As for `COC(=O)/C=C\C1(CC(C)C)N=C(c2ccccc2)OC1=O` (stereo not given), the growth inhibition in test [1] was 14.9%; in test [2] it was 25.1%; in test [3] it was 15.8%; in test [4] it was 11.2%; in test [5], 36.1%; in test [6], 26.8%.

`O=C1CC2CCCCC2CC1c1ccc(OCc2ccccc2)c(OCc2ccccc2)c1` (stereo not given): the growth inhibition in test [1] was -6.7%; in test [2], -0.25%; in test [3], 23.6%; in test [4], 9.1%; in test [5], -3.55%; in test [6] it was -13.7%.

In the case of `O=c1c2c(-c3ccccc3)c3ccccc3nc2cnn1-c1ccccc1`, the growth inhibition in test [1] is -18.4%; in test [2], -11%; in test [3], -18.4%; in test [4], -18.4%; in test [5], -24.9%; in test [6], -14.2%.

With `CC1(C)Oc2ccc3c(=O)cc(-c4ccccc4)oc3c2C1C(=O)O` (stereo not given), the growth inhibition was 4.7% in test [1]; -14.5% in test [2]; -18.6% in test [3]; -22.6% in test [4]; 9.7% in test [5]; -24% in test [6].

Regarding `CC[C@@]1(OC(=O)CN2CCNCC2)C(=O)OCc2c1cc1n(c2=O)Cc2cc3ccccc3nc2-1`, the growth inhibition was 52.1% in test [1]; 70.8% (active) in test [2]; 49.1% in test [3]; 29.6% in test [4]; 26.1% in test [5]; 10.1% in test [6].

As for `CC(=O)OCC1OC(n2c(C)c(N=Nc3ccc(Cl)cc3)c(C)c(C#N)c2=S)C(OC(C)=O)C(OC(C)=O)C1OC(C)=O` (stereo not given), the growth inhibition in test [1] was 4.65%; in test [2], -0.75%; in test [3], 25.1%; in test [4] it was 11.9%; in test [5], 7.55%; in test [6] it was 18.8%.

Take `COC1/C=C\C=C(/C)C(=O)Nc2cc3nc4cccc(Br)c4oc-3c(c2=O)CC(C)CC(OC)C(O)C(C)/C=C(\C)C1OC(N)=O` (stereo not given): the growth inhibition was 33.1% in test [1]; 21.8% in test [2]; 26.2% in test [3]; 21.9% in test [4]; 44.1% in test [5]; 16.5% in test [6].

On to `CC(=O)C[n+]1ccccc1Oc1ccccc1`, for which the growth inhibition in test [1] was 5.9%; in test [2] it was 4.15%; in test [3], 4.25%; in test [4], 11.2%; in test [5], 12.8%; in test [6], 3.75%.

On to `NC1=NC(=O)C(CC(=O)Nc2ccc(Cl)cc2Cl)S1` (stereo not given), for which the growth inhibition in test [1] is -12.4%; in test [2] it was -17.6%; in test [3], -15.2%; in test [4] it was 3.3%; in test [5] it was -5.6%; in test [6] it was -5.6%.

As for `Cc1c(-c2ccccc2)c2ccccc2n1C`, the growth inhibition in test [1] was 38.1%; in test [2], 8.55%; in test [3], 10.4%; in test [4] it was 20.3%; in test [5], 20.6%; in test [6] it was 22.5%.

Consider `CC(C)(C)C1CCC2c3c([nH]c4ccccc34)C3C(=O)N(c4ccc(Cl)cc4)C(=O)C3C2C1` (stereo not given), for which the growth inhibition in test [1] was 37.6%; in test [2] it was -20%; in test [3], -6.1%; in test [4], -44.4%; in test [5] it was -25.4%; in test [6] it was -13.2%.

With `CCCCCc1nc2c(c(=O)n(C)c(=O)n2C)n1C`, the growth inhibition in test [1] was 14.2%; in test [2] it was -9.35%; in test [3] it was -1%; in test [4] it was 0%; in test [5] it was 6%; in test [6], 17.6%.

Consider `Cc1nnc2c3[nH]c4ccccc4c3c(Cl)nn12`, for which the growth inhibition is -3.3% in test [1]; -7.25% in test [2]; 3.55% in test [3]; -52.2% in test [4]; -10.8% in test [5]; -11.1% in test [6].

For `O=C(O)C(CCOc1ccccc1)(CCc1ccccc1)C(=O)O`, the growth inhibition is 4.1% in test [1]; -10.8% in test [2]; 5.7% in test [3]; -58.5% in test [4]; -8.1% in test [5]; -13.4% in test [6].

As for `OC(c1ccccc1)c1ccc2c(c1)CCC2` (stereo not given), the growth inhibition in test [1] was 3.55%; in test [2], -8.65%; in test [3], -6.1%; in test [4] it was -25.1%; in test [5], -18%; in test [6], 5.3%.

`CCCCOC(=O)c1ccc(OCCCC)cc1`: the growth inhibition was 23.6% in test [1]; 19.6% in test [2]; 16.6% in test [3]; 13.2% in test [4]; 10.5% in test [5]; 17.8% in test [6].

Consider `O=C(NNC(=O)c1ccc([N+](=O)[O-])cc1)c1ccccc1`, for which the growth inhibition is -5.85% in test [1]; 13.1% in test [2]; 15.9% in test [3]; -30.1% in test [4]; -13.4% in test [5]; -16.1% in test [6].

Turning to `CCC(CO)Nc1nncc2ccccc12` (stereo not given), the growth inhibition was 2.4% in test [1]; -3.45% in test [2]; 1.35% in test [3]; -31.5% in test [4]; -10.6% in test [5]; -12.3% in test [6].
